# From PMC4336329 (PLoS ONE, 2015)
# Screen size: about 310,000 compounds; about 14,000 (4.5%) showed an effect of 50% or more. Effects have a minus sign here. This is one part of a sample in which strong results are shown more often than they occur.
# Target: human ether-à-go-go-related gene (hERG) potassium channel (human, UniProt Q12809)
# Assay: primary screen, population patch clamp on CHO cells stably expressing hERG; higher = less effect of the substance
# 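Further: peak tail current of the secondary pulse compared with the same well before compound.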
# Sequence of human ether-à-go-go-related gene (hERG) potassium channel (Q12809 whole entry, looked up): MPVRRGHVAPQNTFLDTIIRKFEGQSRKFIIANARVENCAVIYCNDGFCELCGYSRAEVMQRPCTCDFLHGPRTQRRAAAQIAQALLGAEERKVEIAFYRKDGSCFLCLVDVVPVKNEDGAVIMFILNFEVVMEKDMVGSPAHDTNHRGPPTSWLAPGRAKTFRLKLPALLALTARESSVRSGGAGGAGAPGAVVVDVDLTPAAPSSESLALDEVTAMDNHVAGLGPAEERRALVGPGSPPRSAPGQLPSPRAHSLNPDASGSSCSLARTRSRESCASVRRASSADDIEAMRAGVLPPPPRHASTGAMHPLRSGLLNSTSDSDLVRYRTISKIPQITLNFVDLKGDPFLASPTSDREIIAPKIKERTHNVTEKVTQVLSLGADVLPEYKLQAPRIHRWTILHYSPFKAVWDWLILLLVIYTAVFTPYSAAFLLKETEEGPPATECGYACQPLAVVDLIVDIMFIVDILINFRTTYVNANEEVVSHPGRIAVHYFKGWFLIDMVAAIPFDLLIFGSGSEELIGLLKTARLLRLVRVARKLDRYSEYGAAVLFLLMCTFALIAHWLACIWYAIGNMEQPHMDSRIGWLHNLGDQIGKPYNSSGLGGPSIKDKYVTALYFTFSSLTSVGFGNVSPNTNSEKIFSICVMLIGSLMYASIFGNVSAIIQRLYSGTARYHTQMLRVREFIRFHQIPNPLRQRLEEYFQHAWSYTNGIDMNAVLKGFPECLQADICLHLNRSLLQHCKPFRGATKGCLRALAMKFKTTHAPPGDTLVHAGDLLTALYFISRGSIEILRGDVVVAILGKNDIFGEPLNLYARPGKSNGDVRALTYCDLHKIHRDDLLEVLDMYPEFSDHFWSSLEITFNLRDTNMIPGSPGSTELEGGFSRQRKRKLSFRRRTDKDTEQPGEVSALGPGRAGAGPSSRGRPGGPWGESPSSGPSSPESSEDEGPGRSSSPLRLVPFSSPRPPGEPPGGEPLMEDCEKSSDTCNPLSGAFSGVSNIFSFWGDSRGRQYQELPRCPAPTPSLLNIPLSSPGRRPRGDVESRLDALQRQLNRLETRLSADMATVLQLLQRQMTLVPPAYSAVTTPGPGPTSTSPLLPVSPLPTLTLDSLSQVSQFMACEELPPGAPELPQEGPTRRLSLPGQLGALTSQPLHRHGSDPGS
row,SMILES,"hERG current change (%, negative = inhibition) at 10uM [%]"
1,CCOc1cc(-c2nccc3cc(OC)c(OC)cc23)cc(OCC)c1OCC,-46.8
2,O=C1N=C(N2CCOCC2)S/C1=C\C=C/c1ccccc1,-58.2
3,CN(C)C1=NCCN1CCc1cccc(F)c1,-8.41
4,COc1ccccc1N(C(C)=O)C1SC(=O)N(c2ccccc2)C1=O (centres unmarked),14
5,CCCC(C)NC(=O)COC(=O)c1ccc2c(c1)C(=O)N(Cc1ccco1)C2=O (centres unmarked),15.8
6,COc1ccc(OC)c(CCNC(=O)c2ccc(CS(=O)Cc3ccc(Cl)cc3)o2)c1 (centres unmarked),-31
7,COc1ccc2c(c1)[nH]c1c(N3CCN(Cc4ccc5c(c4)OCO5)CC3)ncnc12,-74
8,CCCCNC(=O)NS(=O)(=O)c1cnccc1Sc1ccc(Cl)cc1,12.1
9,OCc1ccccc1N=c1ssnc1Cl,15.9
10,Cc1cc(C(=O)CSc2nnc(-c3ccc(F)cc3)o2)c(C)n1CC1CCCO1 (centres unmarked),-7.13
11,O=C(N/N=C/c1ccco1)c1cc(-c2ccccc2)nc2ccccc12,2.45
12,Cc1ccc(NS(=O)(=O)c2cccc(C(=O)NCc3ccccn3)c2)cc1,-68.5
13,O=C(NCc1ccccc1Cl)c1cccc(NC2=NC3CS(=O)(=O)CC3S2)c1 (centres unmarked),13.1
14,CC1CN(c2ccc([N+](=O)[O-])cc2Cl)CCN1S(C)(=O)=O (centres unmarked),-47.2
15,O=C(c1ccccc1)c1ccc(OCC(O)CN2CCN(Cc3ccccc3)CC2)cc1 (centres unmarked),-73.4
16,CC(C)CC(=O)Nc1ncnc2c1C(=O)CC(C)(C)C2,-0.157
17,COc1ccc(OC)c(COC(=O)c2cc([N+](=O)[O-])ccc2N2CCOCC2)c1,-18
18,COc1ccc(-c2cc(C(=O)O)nc3ccc4ccccc4c23)cc1OC,12.6
19,C/C(=N/NC(=O)CNC(=O)C1COc2ccccc2O1)c1ccc2c(c1)OCCO2 (centres unmarked),-1.69
20,CCOc1ccc(C(=O)c2nc3c(n2O)CCCC3)cc1,18.5
21,Cc1ccc(/C=C2/C(=O)NC(=O)N(Cc3ccc(F)cc3)C2=O)o1,19.6
22,O=C(O)CC(SCC(=O)Nc1ccccc1)C(=O)O (centres unmarked),23
23,CC(=O)C1C2c3ccccc3OC1(C)N=c1s/c(=C/c3cn(C)nc3C)c(=O)n12 (centres unmarked),-0.454

row,SMILES,"hERG current change (%, negative = inhibition) at 10uM [%]"
1,Cc1cc(C(=O)OCC(=O)Nc2ccc(F)cc2)c(C)n1C1CC1,5.51
2,CC(=O)c1ccc(OCC(O)CN2CC(C)OC(C)C2)cc1.Cl (centres unmarked),8.19
3,CC(Sc1nnc(COc2ccc(Cl)cc2)n1Cc1ccco1)C(=O)N1CCNC1=O (centres unmarked),-55.9
4,N#Cc1cccc(NC(=O)Cc2ccccc2)c1,13.6
5,COc1ccc(N2CCN(C(=O)c3ccccc3Br)CC2)c([N+](=O)[O-])c1,-65.5
6,Cc1nn(CC#N)c(=O)n1-c1ccccc1,8.38
7,Cc1cnc([N+](=O)[O-])n1CCOC(=O)c1cccc(F)c1,-3.45
8,CCN(CC)c1ccc(/C=C2/C(=O)ON=C2C)cc1,-20.9
9,CCOc1cc(C(=O)OC(C)C(=O)Nc2ccc(S(N)(=O)=O)cc2)ccc1OCC(=O)N1CCOCC1 (centres unmarked),-5.65
10,Cc1ccc(Cl)cc1N1CCN(C(=S)NCc2ccco2)CC1,37.1
11,CCOc1cccc(=[NH+]C2CCCCC2)c2c(C)[nH]c(C)c12.[O-][Cl+3]([O-])([O-])[O-],-70.3
12,CCN(CC(=O)Nc1cccc(S(=O)(=O)N2CCOCC2)c1)Cc1ccccc1,-4.27
13,CCOc1c2ccccc2nn1CCOC,5.42
14,COc1ccc(NC(=S)NCCSc2ccc(C)cc2)c(OC)c1,5.2
15,Cc1ccc(OCc2nnc(SCC(=O)Nc3sc(C)c(C)c3C#N)n2C)cc1,12.8
16,Cc1cc(C)n(CC(O)COc2ccc(F)cc2)n1 (centres unmarked),9.76
17,CCCNC(=O)c1ccc(N2CCC3(CC2)CC(c2ccccc2)=NO3)c(NC(=O)c2cccc(OC)c2)c1,-68.6
18,Cc1cccc(N2CCN(c3ccc(C(N)=O)cc3[N+](=O)[O-])CC2)c1C,21.7
19,O=C(Nc1nncs1)Oc1ccccc1,8.98
20,NCCN=C1NS(=O)(=O)c2ccccc21,0.316
21,CC(C)(C)NC(=O)Cn1nnc(-c2ccc(Cl)cc2)n1,2.32
22,O=C(CN1C(=O)CCOc2ccccc21)Nc1ccc(Cl)c(S(=O)(=O)N2CCOCC2)c1,-7.44
23,COc1ccccc1-n1ccnc(SCC(=O)NCc2ccccc2Cl)c1=O,8.39

row,SMILES,"hERG current change (%, negative = inhibition) at 10uM [%]"
1,Fc1ccc(N2CCN(Cc3c[nH]c4ccccc34)CC2)cc1,-68.3
2,CN(C)c1nc(N2CCN(c3ccccc3)CC2)c(C#N)c(=O)o1,-16.9
3,COc1cc(CN2CCCC(CO)(Cc3ccccc3C)C2)cc2c1OCO2 (centres unmarked),-27.9
4,Cc1ccc(OCC(O)CN2CCc3ccccc3C2)c(C)c1.Cl (centres unmarked),-72.3
5,CC1CCCCN1Cc1c(O)ccc2c(=O)c(-c3nc4ccccc4s3)c(N)oc12 (centres unmarked),-60.6
6,O=c1[nH]c2ccccc2nc1-c1cccs1,1.66
7,COC(=O)C1=C(C(=O)OC)SC2(S1)C(C(=O)OC)=C(C(=O)OC)SC1=C2c2cccc(C)c2NC1(C)C,-51.6
8,COc1ccc(CCN(C)C(=O)CNC(=O)Cc2cccc3ccccc23)cc1OC,-1.9
9,CCOCC(=O)Nc1c(C(=O)N2CCN(c3ncccn3)CC2)oc2ccccc12,-21.4
10,Clc1c(CSc2nc3ccccc3o2)nc2sccn12,5.65
11,O=C(Cn1cc(C(=O)c2ccccc2F)c2ccccc21)NC1CC1,-4.44
12,Nc1nc2n(n1)C(c1ccco1)CC(c1ccc(Cl)c(Cl)c1)N2 (centres unmarked),-31.4
13,CCCCCn1c(=O)[nH]c2cc(C(=O)NCCN3CCCCC3C)ccc2c1=O (centres unmarked),-15.9
14,CCOc1ccc(CN2CCN(CCCc3ccccc3)C(CCO)C2)cc1 (centres unmarked),-75.5
15,COc1ccc(CCN(Cc2ccc(C(C)C)cc2)S(=O)(=O)c2ccc(S(=O)(=O)N(C)C)cc2)cc1OC,-11.1
16,CN(CC(=O)Nc1ccccc1Cl)C(=O)c1ccc(N2CCCCCC2)c([N+](=O)[O-])c1,-20.2
17,COc1ccc2oc(=O)c(-c3csc(Nc4cccc(O)c4)n3)cc2c1,25.8
18,COc1cc(Cl)ccc1OCc1cc(C(=O)N2C[C@]3(C)C[C@H]2CC(C)(C)C3)no1,-8.91
19,CCc1ccc(CN2CCN(Cc3ccc(SC)cc3)CC2)cc1.O=C(O)C(=O)O,-67.9
20,Cc1ccc(NC(=O)N2C(=O)C3(OCCO3)c3ccccc32)cc1,18.2
21,C=CCNC(=O)c1onc(CSc2ccc(Cl)cc2)c1C(=O)NCC=C,-36.6
22,O=C(CSCc1cccc(Br)c1)NC1CC1,-6.25
23,COc1ccc(N2CCN(CC(=O)N3N=CCC3c3ccccc3)CC2)cc1 (centres unmarked),-2.49

row,SMILES,"hERG current change (%, negative = inhibition) at 10uM [%]"
1,Cc1ccc(C(=O)N/C(=C\c2cccs2)C(=O)NCC2CCCO2)cc1C (centres unmarked),6.35
2,Cc1cccnc1NC(=O)C1CCN(S(=O)(=O)c2ccc3c(c2)CCC(=O)N3)CC1,16.1
3,COc1cccc(CN2CC(C(=O)N3CCN(c4ccc(Cl)cc4)CC3)CCC2=O)c1 (centres unmarked),-70.9
4,CCN(c1ccccc1)S(=O)(=O)c1ccc(Cl)c(C(=O)OCC(=O)c2[nH]c(C)c(C(C)=O)c2C)c1,-22.6
5,CC[N+](C)(CC)CCCCOc1ccc2c(c1)C(=O)c1cc(OCCCC[N+](C)(CC)CC)ccc1-2.[I-],12.9
6,C[C@H](NS(=O)(=O)c1ccc(Cl)c(Cl)c1)C(=O)OCc1cc(=O)n2cc(Br)ccc2n1,-63.4
7,Cc1ccc2nc3c(cc(C(N)=S)c(=N)n3CCCOC(C)C)c(=O)n2c1,-74.4
8,CCN=C(NCC)SC1CC(=O)N(c2ccc(OC)cc2)C1=O (centres unmarked),0.718
9,S=c1[nH]nc(COc2ccc(Cl)cc2Cl)n1-c1ccccc1,19.1
10,CC(C)OC(=O)CC(=O)CSc1nc2c(cc1C#N)CCCCCC2,-4.33
11,CC(=O)N1CCC(N(C(=O)Nc2ccc(C)c(C)c2)C2CCCC2)CC1,-31.2
12,O=C(CSc1nc2c(c(=O)n1-c1ccc(Cl)cc1)SCC2)NCc1ccco1,-19.4
13,COc1ccc(C(=O)c2c3ccc(OC)cc3[n+]([O-])n2Cc2ccc(C(N)=O)cc2)cc1,-42
14,Cn1c(=O)c2c(nc(SCc3cccnc3)n2Cc2ccccc2)n(C)c1=O,-17.6
15,N#CCCN1CCN(C2=NC(=O)/C(=C\c3cccs3)S2)CC1,-52.4
16,O=C(NCC1CCCO1)C(c1ccncc1)N(Cc1ccc(F)cc1)C(=O)CN1C(=O)c2ccccc2S1(=O)=O (centres unmarked),-58.3
17,CN1CCCN(C(=O)c2ccc(Cl)cc2)CC1,5.68
18,O=C(NC(=S)N1CCOCC1)c1ccc(F)cc1,24.4
19,CCC(C)(C(=O)Nc1c(C)cccc1C)N(C)C(=O)c1ccc2ccccc2n1 (centres unmarked),8.52
20,N#CCCn1cc(C(=O)Nc2ccc(C(=O)O)cc2)c(-c2ccc([N+](=O)[O-])cc2)n1,23.2
